Assay results reported in the supplement of paper PMC6718421.

system: Caenorhabditis elegans N2 (wild type); assay: animals with crystals or spheres in anterior pharynx; higher = more object (crystal/sphere) accumulation; conditions: 30 µM; 48 h; genotype: wild type N2; stage: L1 start
Protocol: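 Synchronized wild-type (N2) C. elegans L1 larvae (50 per well) were incubated in liquid NGM with E. coli HB101 and 30 uM of each wactive for 48 h. Live worms were scored by DIC and polarized-light microscopy for birefringent crystals or non-birefringent spheres in the anterior pharynx. At least 3 biological replicates were run with at least 20 worms each; the value is the mean % of animals carrying objects.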

SMILES	animals
Fc1ccc(N2CCN(Cc3cccc(Br)c3)CC2)cc1 [wact-30]	0%
CCOc1ccc(/C=C/[N+](=O)[O-])cc1 [wact-385]	0%
